The target of assay [1] is Progesterone receptor (Homo sapiens) (UniProt P06401). The experiment in a line: qHTS assay to identify small molecule agonists of the progesterone receptor (PR) signaling pathway (AID 1346784; calls by dose curve; further: nearly all actives have a fitted effect of over 30% in size). Summed up: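 Compounds were tested for PR agonism in HEK 293T cells bearing a beta-lactamase gene under UAS control. Treatment lasted 16 hr at 37C; signal came from fluorescence of a FRET substrate.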
On the technique in general: qHTS replaces the single test concentration by a dilution series.

Assay [2] has the same target. The experiment in a line: qHTS assay to identify small molecule antagonists of the progesterone receptor (PR) signaling pathway (AID 1346795; active means well fitted inhibition curve with a large enough effect in the signal ratio in the repeat runs, not every such curve was filed as active; the % refers to the signal ratio). Summed up: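 In HEK293T cells bearing the PR-UAS-bla reporter, compound effects on promegestone-driven (1 nM) beta-lactamase expression are assessed after 16 hr using a fluorescent FRET substrate incubated 2 hr at room temperature.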

A short description of assay [3]: qHTS assay to identify small molecule antagonists of the progesterone receptor (PR) signaling pathway - cell viability counter screen (AID 1346798). Further: series mostly up to about 92 µM; nearly all actives have a fitted effect of over 50% in size. Summed up:
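Following a 4 hr attachment, PR-UAS-bla HEK293T cells in charcoal-stripped FBS medium were exposed to compounds with R5020 for 16 hr; CellTiter-Glo was added and luminescence read after 30 min at room temperature.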

A short description of assay [4]: qHTS assay to identify small molecule agonists of the progesterone receptor (PR) signaling pathway - cell viability counter screen (AID 1346799; calls by dose curve; further: nearly all actives have a fitted effect of over 45% in size). The method, boiled down:
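Here, 3,000 PR-UAS-bla HEK293T cells per well were treated with compounds for 16 hr after a 6 hr preincubation at 37C and 5% CO2; cell viability is the CellTiter-Glo luminescence signal.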

A short description of assay [5]: qHTS assay to identify small molecule antagonists of the TGF-beta/Smad signaling pathway - cell viability counter screen (AID 1346824). Further: nearly all actives have a fitted effect of over 50% in size. The method, boiled down:
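Cytotoxicity counter-screen run in the same wells as the beta-lactamase Smad reporter read: CellTiter-Glo luminescence after 30 min at room temperature. HEK 293T SBE-bla cells had 5 hr compound exposure at 37 C with TGF-beta1 (0.25 ng/mL stock).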

Assay [6] can be described thus: qHTS assay to identify small molecule agonists of the TGF-beta/Smad signaling pathway - cell viability counter screen (AID 1346829). Further: top concentration of the series differs between compounds; nearly all actives have a fitted effect of over 45% in size. Summed up: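 CellTiter-Glo luminescence readout; SBE-bla HEK 293T cells, overnight plating, compound 5 hr at 37 C/5% CO2, then bla substrate 2 hr RT, then CellTiter-Glo 30 min RT.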
Assay [7] in a line: qHTS assay to identify small molecule agonists of the TGF-beta/Smad signaling pathway (AID 1346859; active means well fitted activation curve with a large enough effect in the signal ratio in the repeat runs, not every such curve was filed as active; the % refers to the signal ratio; further: series mostly up to about 77 µM). Summed up: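 Each well held 4,000 SBE-bla HEK 293T cells incubated overnight before compound addition; 5 hr later the cleavable FRET substrate went on for 2 hr at room temperature, and fluorescence was read at two emissions.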
Assay [8] can be described thus: Human pregnane X receptor (PXR) small molecule agonists, qHTS cell viability counter screen (AID 1346977). Further: nearly all actives have a fitted effect of over 50% in size. Summed up:
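Tox21 qHTS format; PXR-Luc HepG2, 2,000/well, charcoal-stripped FBS 5%. Cpd exposure 24hr. Read: CellTiter-Fluor fluorescence, multiplexed with luciferase.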

The nature of assay [9]: Caspase-3/7 induction in HepG2 cells by small molecules, qHTS assay (AID 1346978). Further: nearly all actives have a fitted effect of over 15% in size. The method, boiled down:
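Caspase-3/7 induction was measured by Caspase-Glo 3/7 luminescence (30 min, room temperature) after a 17 hr compound exposure of wild-type HepG2 cells seeded at 2,000 per well and pre-incubated 5 hr.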

Assay [10] is described as follows: Caspase-3/7 induction in CHO-K1 cells by small molecules, qHTS cell viability counter screen (AID 1346979). Further: nearly all actives have a fitted effect of over 35% in size. Summed up: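 CellTiter-Fluor viability check, qHTS format: wild-type CHO-K1, 16hr compound treatment, 1hr reagent incubation, fluorescence read.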
The nature of assay [11]: Caspase-3/7 induction in CHO-K1 cells by small molecules, qHTS assay (AID 1346980). Further: nearly all actives have a fitted effect of over 15% in size. Summed up: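 Luminescent Caspase-Glo 3/7 read (30min, room temperature) quantified apoptosis induction. Cells were wild-type CHO-K1, treated with compound for 17hr at 37 C and 5% CO2.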
Assay [12] can be described thus: Caspase-3/7 induction in HepG2 cells by small molecules, qHTS cell viability counter screen (AID 1346981). Further: series mostly up to about 92 µM; nearly all actives have a fitted effect of over 30% in size. Summed up:
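Counter screen for cytotoxicity: HepG2 exposed 16 hr to compounds, then CellTiter-Fluor viability signal (fluorescence, 1 hr reagent incubation).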

The target in assay [13] is Nuclear receptor subfamily 1 group I member 2 (Homo sapiens) (UniProt O75469). The experiment in a line: Human pregnane X receptor (PXR) small molecule agonists, qHTS assay (AID 1346982). Further: nearly all actives have a fitted effect of over 35% in size. Further: potency means the concentration at half of the fitted maximal effect. The method, boiled down: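 Luminescence (ONE-Glo, 30 min RT) after 24 hr compound exposure of PXR-Luc HepG2 cells; cells rested 5 hr post-plating in 5% charcoal-stripped FBS medium.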

The target in assay [14] is Cytochrome P450 2D6 (Homo sapiens) (UniProt P10635). The experiment in a line: Cytochrome P450 Family 2 Subfamily D Member 6 (CYP2D6) small molecule antagonists: luciferase reporter qHTS assay (AID 1671196). Further: nearly all actives have a fitted effect of over 50% in size. Further: potency means the concentration at half of the fitted maximal effect. Summed up:
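Inhibition of CYP2D6 was gauged by loss of luminescence, since light produced tracks the luciferin generated from a proluciferin substrate. A 10 min room-temperature preincubation preceded 1 h NADPH-supported turnover.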

The target of assay [15] is Thyrotropin-releasing hormone receptor (Homo sapiens) (UniProt P34981). The experiment in a line: qHTS assay to identify small molecule antagonists of the thyrotropin-releasing hormone receptor (TRHR) signaling pathway (AID 1346877; active means well fitted inhibition curve with a large enough effect in the repeat runs, not every such curve was filed as active; further: series mostly up to about 51 µM). The method, boiled down: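 In this cell-based calcium flux format, HEK293 cells expressing TRHR received test compound for 5 min before the agonist TRH (1 nM final). Dye loading lasted 2 h at 37 °C.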

Assay [16] shares this target. The experiment in a line: qHTS assay to identify small molecule agonists of the thyrotropin-releasing hormone receptor (TRHR) signaling pathway (AID 1346891; calls by dose curve; further: series mostly up to about 58 µM). Summed up: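 Screening of agonists relied on calcium signalling in HEK293 cells expressing human TRHR: dye loading 2 h at 37 °C preceded compound addition and a 3-min fluorescence time course.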
In assay [17] the target is Cytochrome P450 2C19 (Homo sapiens) (UniProt P33261). The experiment in a line: Cytochrome P450 Family 2 Subfamily C Member 19 (CYP2C19) small molecule antagonists: luciferase reporter qHTS assay (AID 1671197). Further: nearly all actives have a fitted effect of over 65% in size. Further: potency means the concentration at half of the fitted maximal effect. Summed up:
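Enzyme-substrate mix with proluciferin substrate (P450-Glo CYP2C19 system) preincubated with compounds 10 min at room temperature; NADPH regeneration solution added, 37C for 1 h; detection reagent stops reaction, luminescence read after 20 min. Ketoconazole positive control.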

Assay [18] concerns the target Nuclear receptor subfamily 1 group I member 2 (Rattus norvegicus) (UniProt Q9R1A7). The experiment in a line: Rat pregnane X receptor (rPXR) activation by small molecules, qHTS assay (AID 1346983). Further: nearly all actives have a fitted effect of over 20% in size. To be noted: rPXR luciferase reporter cells, One-Glo luminescence, 24 h; max activation: stronger effect = higher value. The method, boiled down:
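Luminescent readout (One-Glo luciferase, 30 min room temperature) followed 24 hr compound treatment at 37 C of rPXR cells plated 2,000 per well and preincubated 5hr; qHTS format with compounds delivered in DMSO.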

Assay [19] has as its target Nuclear receptor subfamily 1 group I member 2 (Homo sapiens) (UniProt O75469). The experiment in a line: CYP3A4 induction through human pregnane X receptor (PXR) by small molecules, qHTS assay (AID 1346984). Further: nearly all actives have a fitted effect of over 40% in size. Summed up:
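DPX-2 reporter cells; 24h cpd, 37C; Luciferin-IPA 3uM final x3h; One-Glo 30 min RT; lumi read.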

SMILES strings stand for the structures. A number with no mark means an inactive call. Results filed as inconclusive are left out. Calls of active or inactive are those of the source. Unless noted, the call rests on the fitted dose curve; in most records, active means well fitted curve in the direction sought with a large enough effect in the repeat runs; inconclusive means weak or mixed curves; inactive means no such curve, though single readings can be large; an effect the other way counts as inactive or inconclusive.
On the % scale 0 is the no-effect control and ±100 the full control effect.

Chain of Nuclear receptor subfamily 1 group I member 2 (Homo sapiens) (O75469 whole entry, looked up): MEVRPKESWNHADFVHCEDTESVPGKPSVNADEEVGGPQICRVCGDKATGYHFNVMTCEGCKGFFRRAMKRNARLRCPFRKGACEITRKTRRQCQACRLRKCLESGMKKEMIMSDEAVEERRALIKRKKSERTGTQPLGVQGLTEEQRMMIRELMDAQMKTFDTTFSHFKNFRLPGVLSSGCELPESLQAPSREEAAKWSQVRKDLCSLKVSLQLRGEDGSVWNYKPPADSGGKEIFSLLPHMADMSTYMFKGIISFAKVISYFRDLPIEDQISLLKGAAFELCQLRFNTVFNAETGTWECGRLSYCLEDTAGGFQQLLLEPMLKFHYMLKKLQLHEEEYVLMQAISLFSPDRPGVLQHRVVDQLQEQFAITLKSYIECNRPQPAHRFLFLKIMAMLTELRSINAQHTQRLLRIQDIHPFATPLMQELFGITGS
Chain of Thyrotropin-releasing hormone receptor (Homo sapiens) (P34981 whole entry, looked up): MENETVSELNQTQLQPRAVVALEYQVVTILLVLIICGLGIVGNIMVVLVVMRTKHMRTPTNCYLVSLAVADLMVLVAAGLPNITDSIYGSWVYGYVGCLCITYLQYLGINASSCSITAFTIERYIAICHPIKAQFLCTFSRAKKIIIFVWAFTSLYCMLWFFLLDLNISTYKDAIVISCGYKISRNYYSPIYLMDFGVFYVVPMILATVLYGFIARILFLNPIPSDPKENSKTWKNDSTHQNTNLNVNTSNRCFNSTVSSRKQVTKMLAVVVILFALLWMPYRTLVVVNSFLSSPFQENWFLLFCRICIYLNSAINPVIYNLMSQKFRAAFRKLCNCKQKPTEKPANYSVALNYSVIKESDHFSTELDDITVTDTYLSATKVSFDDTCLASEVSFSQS
Chain of Cytochrome P450 2D6 (Homo sapiens) (P10635 whole entry, looked up): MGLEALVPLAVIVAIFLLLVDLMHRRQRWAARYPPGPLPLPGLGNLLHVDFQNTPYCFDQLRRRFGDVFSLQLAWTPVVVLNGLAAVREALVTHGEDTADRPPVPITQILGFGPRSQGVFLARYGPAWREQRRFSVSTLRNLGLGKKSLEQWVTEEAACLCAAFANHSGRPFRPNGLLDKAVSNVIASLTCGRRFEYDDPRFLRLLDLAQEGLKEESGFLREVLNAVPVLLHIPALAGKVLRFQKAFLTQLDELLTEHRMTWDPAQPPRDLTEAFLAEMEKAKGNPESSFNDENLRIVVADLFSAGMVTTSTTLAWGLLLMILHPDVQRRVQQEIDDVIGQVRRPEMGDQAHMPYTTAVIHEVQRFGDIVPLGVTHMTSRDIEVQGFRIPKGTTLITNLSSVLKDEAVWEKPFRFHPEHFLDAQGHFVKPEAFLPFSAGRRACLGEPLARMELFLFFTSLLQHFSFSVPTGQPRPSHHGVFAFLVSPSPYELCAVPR
Chain of Cytochrome P450 2C19 (Homo sapiens) (P33261 whole entry, looked up): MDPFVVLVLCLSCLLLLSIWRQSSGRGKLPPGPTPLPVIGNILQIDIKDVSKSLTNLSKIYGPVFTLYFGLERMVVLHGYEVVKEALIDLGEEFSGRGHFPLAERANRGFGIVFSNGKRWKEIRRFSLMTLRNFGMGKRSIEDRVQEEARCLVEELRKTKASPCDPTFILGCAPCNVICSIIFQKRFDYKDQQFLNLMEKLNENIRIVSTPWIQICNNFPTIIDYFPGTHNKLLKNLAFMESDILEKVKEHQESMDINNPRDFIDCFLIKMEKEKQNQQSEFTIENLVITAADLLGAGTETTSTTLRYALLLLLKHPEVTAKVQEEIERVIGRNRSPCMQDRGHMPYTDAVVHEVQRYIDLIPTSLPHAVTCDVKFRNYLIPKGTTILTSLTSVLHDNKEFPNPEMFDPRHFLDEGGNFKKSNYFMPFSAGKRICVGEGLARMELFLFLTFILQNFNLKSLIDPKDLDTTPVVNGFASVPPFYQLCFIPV
Chain of Progesterone receptor (Homo sapiens) (P06401 whole entry, looked up): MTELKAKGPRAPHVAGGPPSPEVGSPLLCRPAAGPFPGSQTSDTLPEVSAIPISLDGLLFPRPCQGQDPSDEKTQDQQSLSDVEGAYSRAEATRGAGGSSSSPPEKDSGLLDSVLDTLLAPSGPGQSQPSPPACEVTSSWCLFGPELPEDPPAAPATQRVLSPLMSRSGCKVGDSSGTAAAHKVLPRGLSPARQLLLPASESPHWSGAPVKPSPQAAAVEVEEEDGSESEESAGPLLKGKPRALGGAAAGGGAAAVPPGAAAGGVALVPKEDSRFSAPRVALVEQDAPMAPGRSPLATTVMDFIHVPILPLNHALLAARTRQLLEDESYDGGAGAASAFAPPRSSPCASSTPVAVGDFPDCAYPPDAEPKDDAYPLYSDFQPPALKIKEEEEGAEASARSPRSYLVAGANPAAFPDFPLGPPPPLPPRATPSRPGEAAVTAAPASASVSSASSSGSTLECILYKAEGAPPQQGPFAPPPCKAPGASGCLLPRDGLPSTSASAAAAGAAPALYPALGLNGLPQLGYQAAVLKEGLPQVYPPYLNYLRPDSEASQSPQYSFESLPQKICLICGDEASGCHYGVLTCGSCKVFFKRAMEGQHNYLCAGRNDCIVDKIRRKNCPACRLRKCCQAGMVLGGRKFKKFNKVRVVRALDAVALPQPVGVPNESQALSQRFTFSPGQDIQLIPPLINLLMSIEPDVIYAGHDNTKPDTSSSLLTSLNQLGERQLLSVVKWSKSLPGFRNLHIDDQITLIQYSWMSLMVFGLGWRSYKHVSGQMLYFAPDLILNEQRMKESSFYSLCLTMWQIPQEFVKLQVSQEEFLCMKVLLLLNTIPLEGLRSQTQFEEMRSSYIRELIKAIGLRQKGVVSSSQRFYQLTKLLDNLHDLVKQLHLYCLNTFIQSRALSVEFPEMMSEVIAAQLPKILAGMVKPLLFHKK
Chain of Nuclear receptor subfamily 1 group I member 2 (Rattus norvegicus) (Q9R1A7 whole entry, looked up): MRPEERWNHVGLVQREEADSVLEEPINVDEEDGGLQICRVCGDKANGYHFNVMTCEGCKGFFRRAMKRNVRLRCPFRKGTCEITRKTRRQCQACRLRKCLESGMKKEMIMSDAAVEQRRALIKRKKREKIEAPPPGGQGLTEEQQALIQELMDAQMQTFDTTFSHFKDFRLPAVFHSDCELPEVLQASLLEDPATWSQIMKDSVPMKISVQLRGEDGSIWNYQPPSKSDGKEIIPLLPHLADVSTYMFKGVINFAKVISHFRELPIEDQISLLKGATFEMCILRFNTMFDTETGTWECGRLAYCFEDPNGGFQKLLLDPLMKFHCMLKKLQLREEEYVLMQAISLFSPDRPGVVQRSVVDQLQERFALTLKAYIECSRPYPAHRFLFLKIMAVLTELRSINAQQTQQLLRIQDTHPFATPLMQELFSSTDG

Consider `CCOC(=O)CC(=O)c1cc(F)c(Cl)nc1Cl`, for which the result in [1], in [7] and in assay [9] was inactive. In addition, the Potency entry in assay [2], in [3], in assay [4], in [5], in assay [6] and in assay [8] was “inactive” throughout. In addition, the Potency entry in assay [10], in [11], in assay [12], in [13] and in [14] was “inactive” throughout.

As to `O=C(O)C1CCC(C(=O)O)CC1` (stereo not given), the compound was classed as inactive in [1], in assay [7] and in [15]. The Potency result in assay [2], in assay [3], in assay [4], in assay [5], in assay [6] and in assay [16] was “inactive” in each case. In addition, the Potency entry in assay [10], in assay [11], in [12], in [13] and in [17] was “inactive” each time.

For the compound `C=CC(=O)OCCOC(=O)CCC(=O)O`, the outcome in assay [1], in [7] and in [15] was inactive. Moreover, the Potency result in assay [2], in assay [3], in [4], in assay [5], in [6] and in assay [16] was “inactive” throughout. Further, the Potency entry in assay [10], in assay [11], in assay [13] and in assay [14] was “inactive” throughout.

Consider `O=C(/C=C/c1ccc(O)c(O)c1)O[C@@H]1C[C@](O)(C(=O)O)C[C@@H](O)[C@H]1O`, for which the outcome in assay [1], in assay [7], in assay [15] and in [9] was inactive. In addition, the Potency result in assay [2], in assay [3], in assay [4], in assay [5], in assay [6] and in [16] was “inactive” each time. Moreover, the Potency entry in assay [11], in assay [12], in assay [13] and in assay [14] was “inactive” throughout. Moreover, the Potency in assay [17] was 80.9 µM (active).

Regarding `CC1(C)[C@H]2CC[C@]1(C)[C@H](O)C2`, the compound was classed as inactive in [1], in assay [7], in assay [15] and in assay [9]. The Potency entry in assay [2], in assay [3], in assay [4], in assay [5], in [6] and in [8] was “inactive” in each case. Also, the Potency entry in assay [10], in assay [11], in [12], in assay [13], in assay [19] and in assay [14] was “inactive” in each case. Also, in assay [17], the Potency result is “inactive”. The max activation in [18] was -0.529%.

In the case of `CC(CN)CCCN` (stereo not given), the compound was classed as inactive in assay [1], in [7], in assay [15] and in assay [9]. The Potency result in assay [2], in [3], in assay [4], in assay [5], in assay [6] and in assay [16] was “inactive” in each case. The Potency entry in [11], in assay [12] and in [17] was “inactive” throughout. Besides, the Potency in [13] was 24.3 µM (active); in assay [14], 22.4 µM (active).

Turning to `CC(=O)N(CC(=O)N(C)C)c1ccccc1`, the compound was classed as inactive in assay [1], in assay [7], in assay [15] and in assay [9]. Also, the Potency result in assay [2], in assay [3], in assay [4], in [5], in assay [6] and in [16] was “inactive” throughout. Moreover, the Potency entry in assay [10], in assay [11], in assay [12], in assay [13], in assay [14] and in assay [17] was “inactive” in each case.

Consider `C=CC[N+]1([C@H]2C[C@H]3[C@@H]4CC[C@H]5C[C@H](OC(C)=O)[C@@H](N6CCCCC6)C[C@]5(C)[C@H]4CC[C@]3(C)[C@H]2OC(=O)CC)CCCCC1`, for which the result in assay [1], in assay [7] and in assay [15] was inactive. The Potency result in assay [2], in [3], in assay [4], in assay [5], in [6] and in [8] was “inactive” throughout. The Potency entry in assay [10], in assay [11], in assay [12], in [13] and in assay [17] was “inactive” in each case. In addition, the Potency in assay [14] was 11 µM (active).

As for `CCCCCCCCN(C)C`, the compound was called inactive in assay [1], in assay [7] and in assay [15]. The Potency result in assay [2], in assay [3], in assay [4], in assay [5], in assay [6] and in [8] was “inactive” throughout. Also, the Potency result in assay [10], in [11], in assay [12], in assay [13], in assay [14] and in [17] was “inactive” in each case.

(Values after PubChem BioAssay (Tox21).)
